Laboratory results published in PubChem BioAssay AID1159580 (chemical genetic matrix, 2015).
In all, about 5,500 compounds went through this assay and about 2,000 (36%) were called active. Inconclusive results (about 18%) are left out. No stated cut-off is given here; in the data, active means normalized growth mostly below about 0.91 (no sharp cut-off); inconclusive means no clear call, values can overlap the other calls; inactive means mostly above about 0.92. Some of the results follow.

Test: chemical genetic growth profiling, strain panel (AID 1159580);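 further: tested at 20 µM; growth read once vehicle control cultures reached saturation at 30 °C; 1 = growth at the plate median or of vehicle wells; lower values mean less growth of the strain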
Conditions: S. cerevisiae deletion strains, growth OD

Measured: normalized growth

NC(=O)COc1c(F)cc(SCCNS(=O)(=O)c2ccccc2)cc1F
inactive: locus YAL040C, strain CLN3, hits give low values 1.03 | locus YCL061C, strain MRC1 (second series), hits give low values 1 | locus YDR363W, strain ESC2, hits give low values 0.968 | locus YER002W, strain NOP16, hits give low values 0.97 | locus YNL175C, strain NOP13, hits give low values 0.977 | locus YNL197C, strain WHI3, hits give low values 0.975 | locus YNL224C, strain SQS1, hits give low values 0.983 | locus YOR083W, strain WHI5 (second series), hits give low values 0.998 | locus YPL241C, strain CIN2, hits give low values 0.996

COc1ccc2cc1Oc1ccc(cc1)C[C@H]1c3c(cc4c(c3Oc3cc5c(cc3OC)CCN(C)[C@@H]5C2)OCO4)CCN1C
inactive: locus YAL021C, strain ccr4, hits give low values 1.01 | locus YAL026C, strain drs2, hits give low values 1.01 | locus YAL030W, strain snc1, hits give low values 0.989 | locus YBL061C, strain skt5, hits give low values 1.01 | locus YBR009C, strain hhf1, hits give low values 0.959 | locus YBR023C, strain chs3, hits give low values 1.01 | locus YBR171W, strain sec66, hits give low values 0.982 | locus YBR231C, strain swc5, hits give low values 0.959 | locus YBR279W, strain paf1, hits give low values 0.992 | locus YCL011C, strain gbp2, hits give low values 1.01 | locus YCL016C, strain dcc1, hits give low values 1.03 | locus YCL061C, strain MRC1, hits give low values 0.984 | locus YCL069W, strain vba3, hits give low values 0.969 | locus YCR088W, strain abp1, hits give low values 0.987 | locus YDL005C, strain med2, hits give low values 0.983 | locus YDL040C, strain nat1, hits give low values 0.982 | locus YDR001C, strain nth1, hits give low values 0.989 | locus YDR069C, strain doa4, hits give low values 0.979 | locus YDR137W, strain rgp1, hits give low values 1.1 | locus YDR159W, strain sac3, hits give low values 0.875 | locus YDR195W, strain ref2 0.942 | locus YDR297W, strain sur2, hits give low values 1 | locus YDR334W, strain swr1, hits give low values 0.963 | locus YDR335W, strain msn5, hits give low values 1.01 | locus YDR392W, strain spt3, hits give low values 0.743 | locus YEL003W, strain gim4, hits give low values 0.975 | locus YEL037C, strain rad23, hits give low values 0.969 | locus YEL061C, strain CIN8 (second series), hits give low values 0.98 | locus YER015W, strain faa2, hits give low values 0.994 | locus YER016W, strain bim1, hits give low values 1.06 | locus YER111C, strain swi4, hits give low values 0.997 | locus YER155C, strain BEM2 (second series), hits give low values 0.874 | locus YFR010W, strain ubp6, hits give low values 0.966 | locus YGL167C, strain pmr1, hits give low values 0.976 | locus YGL173C, strain kem1, hits give low values 0.961 | locus YGL227W, strain vid30, hits give low values 0.996 | locus YGL240W, strain doc1, hits give low values 0.962 | locus YGL253W, strain hxk2, hits give low values 1.01 | locus YHR013C, strain ard1, hits give low values 0.964 | locus YHR027C, strain rpn1, hits give low values 0.996 | locus YHR030C, strain SLT2, hits give low values 1.03 | locus YHR079C, strain IRE1, hits give low values 1.08 | locus YHR142W, strain chs7, hits give low values 1.03 | locus YJL092W, strain hpr5, hits give low values 0.988 | locus YJL095W, strain BCK1 (second series), hits give low values 0.989 | locus YJL095W, strain BCK1, hits give low values 1.03 | locus YJL115W, strain asf1, hits give low values 0.974 | locus YJL129C, strain trk1, hits give low values 1 | locus YJL154C, strain vps35, hits give low values 0.986 | locus YJL164C, strain tpk1, hits give low values 0.962 | locus YJL166W, strain qcr8, hits give low values 0.955 | locus YJL187C, strain SWE1, hits give low values 1.01 | locus YJR066W, strain TOR1, hits give low values 0.987 | locus YKL160W, strain elf1, hits give low values 1.05 | locus YKR026C, strain gcn3, hits give low values 0.964 | locus YKR091W, strain srl3, hits give low values 0.99 | locus YLL001W, strain dnm1, hits give low values 0.959 | locus YLL026W, hits give low values 0.999 | locus YLL041C, strain sdh2, hits give low values 0.977 | locus YLR027C, strain aat2, hits give low values 1 | locus YLR113W, strain HOG1, hits give low values 1.07 | locus YLR221C, strain rsa3, hits give low values 0.997 | locus YLR258W, strain gsy2, hits give low values 1 | locus YLR262C, strain YPT6 (second series), hits give low values 1.04 | locus YLR320W, strain mms22, hits give low values 0.922 | locus YLR342W, strain FKS1, hits give low values 1.02 | locus YLR357W, strain rsc2, hits give low values 0.934 | locus YLR370C, strain arc18, hits give low values 0.999 | locus YLR384C, strain iki3, hits give low values 1 | locus YML120C, strain ndi1, hits give low values 0.969 | locus YMR058W, strain fet3, hits give low values 0.978 | locus YMR125W, strain sto1, hits give low values 1 | locus YMR129W, hits give low values 0.971 | locus YMR205C, strain PFK2, hits give low values 0.973 | locus YMR231W, strain pep5, hits give low values 0.985 | locus YNL071W, strain lat1, hits give low values 0.982 | locus YNL183C, strain NPR1, hits give low values 0.951 | locus YNL209W, strain ssb2, hits give low values 0.99 | locus YNL248C, strain rpa49, hits give low values 1.02 | locus YNL322C, strain KRE1 (second series), hits give low values 1 | locus YNR049C, strain mso1, hits give low values 1 | locus YOR001W, strain rrp6, hits give low values 0.953 | locus YOR070C, strain gyp1, hits give low values 1 | locus YOR080W, strain dia2, hits give low values 0.977 | locus YOR083W, strain WHI5, hits give low values 1 | locus YOR106W, strain vam3, hits give low values 1.04 | locus YOR231W, strain MKK1, hits give low values 1.06 | locus YOR265W, strain rbl2, hits give low values 1 | locus YOR270C, strain vph1, hits give low values 1.06 | locus YOR290C, strain snf2, hits give low values 1.04 | locus YPL051W, strain arl3, hits give low values 1.04 | locus YPL078C, strain atp4, hits give low values 1.03 | locus YPL106C, strain sse1, hits give low values 0.949 | locus YPL240C, strain hsp82, hits give low values 0.985 | locus YPL256C, strain CLN2, hits give low values 1.07
